In the library only some 2.5% were active in any assay of this set; here they are far more common.
Marburg entry inh = Marburg virus entry inhibition | Marburg virus pseudotyped entry inhibition, cell reporter | Potency, µM (series often up to 37.8 µM), inactives show top-dose activity change, negative = inhibition, actives largely listed as inhibitors | hit rate 1.8% among 300,000; calls by dose curve; tested in HEK293 cells
VACV mCherry inh = vaccinia inhibition (mCherry reporter) | Vaccinia virus mCherry reporter infection, fluorescence | Potency, µM (doses to about 36.5 µM), without a hit: at the highest dose activity change, negative = inhibition, usual class: inhibitors | hit rate 0.63% among 310,000 | AID 720579; calls by dose curve; tested in A549 cells; note: nearly all actives have a fitted effect of over 35% in size
VACV Venus inh = inhibitors of vaccinia virus (Venus reporter); AID 720580; Vaccinia virus Venus reporter expression, fluorescence; hit rate 0.46% among 330,000; Potency, µM (titrated, usually from 36.5 µM), for the others: at the highest dose activity change, negative = inhibition, most hits filed as inhibitors; calls by dose curve; tested in A549 cells; note: nearly all actives have a fitted effect of over 30% in size
Lassa entry inh = blocks Lassa virus binding to or entry into cells; Lassa virus pseudotype entry inhibition, cell reporter; Potency, µM (series often up to 37.9 µM), inactives show top-dose activity change, negative = inhibition, usual class: inhibitors; hit rate 1.2% among 300,000; AID 540256; calls by dose curve; tested in HEK293 cells; note: nearly all actives have a fitted effect of over 50% in size
An asterisk follows results filed as active; ! = a repeat was not active; [ ] = dose if it differs, or a comment. % is set by controls: 0 for no effect and ±100 for the full control effect; potency is the fitted concentration of half-maximal effect.

`CCC(CC)C(=O)Nc1ccc(Sc2ccc([N+](=O)[O-])cc2)cc1` gave Marburg entry inh -14% and Lassa entry inh 10%.
Screening CO[C@H]1[C@H](NC(=O)c2ccsc2)c2ccccc2C12CCN(Cc1c(O)ccc3ccccc13)CC2 returned VACV mCherry inh -11% and VACV Venus inh 4%.
For O=C(O)CSc1nnc(NC(=O)c2ccc3c(c2)OCO3)s1 the results were Marburg entry inh inconclusive, VACV mCherry inh inactive, VACV Venus inh -4% and Lassa entry inh 8.9µM*.
Screening CCOc1ccc(NC(=S)NC(=O)c2cnn(CC)c2)c([N+](=O)[O-])c1 returned Marburg entry inh -12%[46.1 µM], VACV mCherry inh inactive, VACV Venus inh -10% and Lassa entry inh -23%[46.1 µM].
Screening O=C(N/N=C/c1ccccc1O)c1ccncc1 returned VACV mCherry inh -2% and VACV Venus inh -19%.
Screening CC1(C)Cc2ccccc2C2=NNC(=O)C2=N1 returned Marburg entry inh inconclusive, VACV mCherry inh inconclusive, VACV Venus inh 28µM* and Lassa entry inh inconclusive.
For CC1=C(O)C(=O)C=C2C1=CC=C1[C@]2(C)CC[C@@]2(C)C3C[C@](C)(C(=O)O)CC[C@@]3(C)CC[C@@]12C (stereo partly drawn) the results were VACV mCherry inh 14µM* and VACV Venus inh 11µM*.
Screening C#CCOCCOCCOCCNc1nc(N2CCN(C(=O)CCCCCCCCCCNC(=O)[C@@H](CCC(=O)O)n3cc(CCCCCN)nn3)CC2)nc(N2CCN(C(=O)CCCCCCCCCCNC(=O)[C@H](CCCCN)n3cc(C[C@@H](C)CC)nn3)CC2)n1 returned VACV mCherry inh inactive and VACV Venus inh inconclusive.
Screening COc1ccc(-c2nn3c(-c4ccco4)nnc3s2)cc1OC returned Marburg entry inh -15%, VACV mCherry inh inconclusive, VACV Venus inh inconclusive and Lassa entry inh -12%.
Screening COC(=O)[C@@H]1C2CC3c4[nH]c5cc(OC)ccc5c4CCN3CC2C[C@H](OC(=O)c2cc(OC)c(OC)c(OC)c2)C1OC (stereo partly drawn) returned VACV mCherry inh -6% and VACV Venus inh -27%.
`CCN(CC)S(=O)(=O)c1cccc(NC(=O)Nc2cccc(C(F)(F)F)c2)c1` gave Marburg entry inh 15µM* and Lassa entry inh 16µM*.
Screening Cc1cc(C(=O)N/N=C/c2cccc3ccccc23)c(C)o1 returned Marburg entry inh 7.9µM*, VACV mCherry inh -1%, VACV Venus inh 0% and Lassa entry inh -1%[46.1 µM].
`O=C(NCc1ccco1)C1CCN(C(=O)c2cc3sccc3n2Cc2ccc(Cl)cc2)CC1` gave Marburg entry inh 12µM*!, VACV mCherry inh inconclusive, VACV Venus inh inconclusive and Lassa entry inh inconclusive.
`Cc1ccc(S(=O)(=O)N2CCC(=O)N(C(COCc3cccc(C)c3)Cc3ccccc3)CC2)cc1` (stereo not drawn) gave Marburg entry inh inconclusive, VACV mCherry inh -22%, VACV Venus inh inconclusive and Lassa entry inh 15µM*.
CCCCCCSc1nnc(-c2cnn(-c3ccccc3)c2-n2cccc2)n1C was read as Marburg entry inh -22%[46.1 µM], VACV mCherry inh 10µM*, VACV Venus inh 10µM* and Lassa entry inh 2%.
O=C(/C=N\O)NCCCN1CCOCC1 was read as Marburg entry inh -36%.
CC(=O)OC[C@H]1O[C@H](C#CC(C)(C)C)C=C[C@H]1OC(C)=O was read as Marburg entry inh 16%[14.2 µM].
Screening O=C(c1ccc2c(=O)n3c(nc2c1)CCCCC3)N1CCN(C(c2ccccc2)c2ccccc2)CC1 returned Marburg entry inh inconclusive and Lassa entry inh 16µM*.
CCN1C(=O)CC(C(C)C)N(C2CCCC2)c2nc(Nc3ccc(C(=O)NC4CCN(C)CC4)cc3OC)ncc21 (stereo not drawn) was read as VACV mCherry inh inconclusive and VACV Venus inh 10µM*.
`OC1CCN(Cc2ccc3c(c2)CN(Cc2ccc(Oc4ncccn4)cc2)CCO3)CC1` gave VACV mCherry inh inactive and VACV Venus inh -16%.
Cc1cccc2cc(CN(Cc3cccnc3)C(=S)NCCCN(C)C)c(=O)[nH]c12 was read as Marburg entry inh 2%[46.1 µM], VACV mCherry inh inactive, VACV Venus inh 3% and Lassa entry inh 14%.
`CC(C)c1ccc(C(=O)Nc2cccnc2)cc1` gave Marburg entry inh 4µM*, VACV mCherry inh -12%, VACV Venus inh -22% and Lassa entry inh inconclusive.
`Cc1csc[n+]1CC(=O)c1ccccc1` gave VACV mCherry inh inactive and VACV Venus inh -7%.
Screening CC1(C)CC(=O)C([C@H]2C3=C(CC(C)(C)CC3=O)Oc3ccccc32)C(=O)C1 returned Marburg entry inh -5%[46.1 µM].
`CCc1ccc(NC(=O)c2cnn(-c3ccccc3)c2C)cc1` gave Marburg entry inh 10µM*, VACV mCherry inh -21%, VACV Venus inh -12% and Lassa entry inh inconclusive.
`CCCNC(=O)OC[C@H]1O[C@H](CCO/N=C(\C)CCC(=O)OC[C@H]2O[C@H](C#Cc3ccccc3)C=C[C@@H]2Oc2ccc(C)cc2)C=C[C@@H]1Oc1ccc(OC)cc1` gave Marburg entry inh -29%[14.2 µM].
For CCN(CC(=O)Nc1ccc(OC)c(OC)c1)CC(=O)Nc1ccccc1C(F)(F)F the results were Marburg entry inh -2%[46.1 µM], VACV mCherry inh inactive, VACV Venus inh -16% and Lassa entry inh -27%[46.1 µM].
Screening Cc1ccnc2ccc3ccccc3c12 returned VACV mCherry inh -12% and VACV Venus inh -31%.
CC(=O)Oc1ccc(C(=O)NCCc2ccccc2)cc1 was read as Marburg entry inh inconclusive, VACV mCherry inh -2%, VACV Venus inh -13% and Lassa entry inh 7.1µM*.
For ClC1CCCC(Cl)C1Cn1nnc(N2CCCC2)n1 (stereo not drawn) the results were Marburg entry inh 24%[46.1 µM].
O=C(CN1C(=O)c2ccccc2S1(=O)=O)c1cccc(Br)c1 was read as Marburg entry inh inconclusive, VACV mCherry inh inactive, VACV Venus inh -10% and Lassa entry inh 1.3µM*.
CCc1ccc(/C=N/Nc2ncnc3nc[nH]c23)cc1 was read as Marburg entry inh inconclusive, VACV mCherry inh -13%, VACV Venus inh -22% and Lassa entry inh 7.9µM*.
`Cc1nc2ccccn2c1C(=O)N/N=C/c1ccc([N+](=O)[O-])cc1` gave Marburg entry inh inconclusive, VACV mCherry inh -10%, VACV Venus inh -3% and Lassa entry inh 3%[46.1 µM].
Screening COc1ccc(-n2c(C)cc(/C=C3\C(=O)NN(c4ccccc4)C3=O)c2C)cc1 returned Marburg entry inh 17%, VACV mCherry inh -6%, VACV Venus inh -6% and Lassa entry inh 8%.
Screening CC(NCC(O)COCCC12CC3CC(CC(C3)C1)C2)c1ccccc1 (stereo not drawn) returned Marburg entry inh 12µM* and Lassa entry inh inconclusive.
Screening COc1ccc2cc3cc(C(=O)NCCN4CCN(c5ccccc5F)CC4)oc3nc2c1 returned Marburg entry inh 13µM*, VACV mCherry inh -16%, VACV Venus inh -8% and Lassa entry inh inconclusive.
`c1ccc(CNc2c3ccccc3nc3ccccc23)cc1` gave VACV mCherry inh inconclusive and VACV Venus inh 11µM*.
For CC[N+](CC)(CC)c1ccc(/C=C/c2ccc3ccccc3n2)cc1 the results were VACV mCherry inh inactive and VACV Venus inh inactive.

From PubChem
